Measurements published in PubChem BioAssay AID1159580 (chemical genetic matrix, 2015).
Where “and” joins values, the source holds several entries; their conditions need not be identical. Identical values can stand only once. Out of some 5,500 compounds screened, about 2,000 (36%) were called active. Another 18% or so got no clear call; they are omitted. Rule as the data show it: active = normalized growth mostly below about 0.91 (no sharp cut-off); inconclusive = no clear call, values can overlap the other calls; inactive = mostly above about 0.92. The list shows a part of the results.

Assay: chemical genetic growth profiling, strain panel (AID 1159580);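 also: tested at 20 µM; growth read once vehicle control cultures reached saturation at 30 °C; 1 = growth at the plate median or of vehicle wells; lower values mean less growth of the strain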
Settings: S. cerevisiae deletion strains, growth OD

Measured: normalized growth

COc1c(O)cc2c(c1O)[C@H]1O[C@H](CO)[C@@H](O)[C@H](O)[C@@H]1OC2=O
inactive: locus YAL021C, strain ccr4, active compounds read low 1.03 | locus YAL026C, strain drs2, active compounds read low 1.02 | locus YAL030W, strain snc1, active compounds read low 1.02 | locus YBL061C, strain skt5, active compounds read low 1.03 | locus YBR009C, strain hhf1, active compounds read low 1.02 | locus YBR021W, strain FUR4, active compounds read low 0.961 | locus YBR023C, strain chs3, active compounds read low 1.03 | locus YBR171W, strain sec66, active compounds read low 1.02 | locus YBR229C, strain ROT2, active compounds read low 0.993 | locus YBR231C, strain swc5, active compounds read low 1.02 | locus YBR279W, strain paf1, active compounds read low 1.02 | locus YCL011C, strain gbp2, active compounds read low 1.02 | locus YCL016C, strain dcc1, active compounds read low 1.04 | locus YCL029C, strain bik1, active compounds read low 0.998 | locus YCL061C, strain MRC1, active compounds read low 1.02 | locus YCL069W, strain vba3, active compounds read low 1.02 | locus YCR088W, strain abp1, active compounds read low 1.02 | locus YDL005C, strain med2, active compounds read low 1.03 | locus YDL035C, strain GPR1, active compounds read low 1.02 | locus YDL040C, strain nat1, active compounds read low 1.02 | locus YDL074C, strain BRE1, active compounds read low 0.992 | locus YDL101C, strain DUN1, active compounds read low 0.985 | locus YDL185W, strain tfp1, active compounds read low 1.02 | locus YDL192W, strain arf1, active compounds read low 0.983 | locus YDR001C, strain nth1, active compounds read low 1.02 | locus YDR069C, strain doa4, active compounds read low 1.03 | locus YDR101C, strain arx1, active compounds read low 1.01 | locus YDR137W, strain rgp1, active compounds read low 1.05 | locus YDR150W, strain NUM1, active compounds read low 0.98 | locus YDR159W, strain sac3, active compounds read low 1 | locus YDR162C, strain NBP2, active compounds read low 0.988 | locus YDR195W, strain ref2 1 | locus YDR297W, strain sur2, active compounds read low 1.02 | locus YDR318W, strain mcm21, active compounds read low 1.01 | locus YDR334W, strain swr1, active compounds read low 1.02 | locus YDR335W, strain msn5, active compounds read low 1.02 | locus YDR388W, active compounds read low 0.996 | locus YDR392W, strain spt3, active compounds read low 0.966 | locus YDR502C, strain sam2, active compounds read low 1 | locus YEL003W, strain gim4, active compounds read low 1.02 | locus YEL037C, strain rad23, active compounds read low 1.02 | locus YEL061C, strain CIN8 (second series), active compounds read low 1.02 | locus YEL061C, strain CIN8, active compounds read low 0.962 | locus YER015W, strain faa2, active compounds read low 1.01 | locus YER016W, strain bim1, active compounds read low 1.02 | locus YER110C, active compounds read low 1.01 | locus YER111C, strain swi4, active compounds read low 1.01 | locus YER155C, strain BEM2 (second series), active compounds read low 1 | locus YER155C, strain BEM2, active compounds read low 0.996 | locus YER167W, strain BCK2, active compounds read low 0.973 | locus YFR010W, strain ubp6, active compounds read low 1.02 | locus YGL078C, strain dbp3, active compounds read low 1.03 | locus YGL086W, strain mad1, active compounds read low 0.991 | locus YGL167C, strain pmr1, active compounds read low 1.02 | locus YGL173C, strain kem1, active compounds read low 1.01 | locus YGL227W, strain vid30, active compounds read low 1.02 | locus YGL240W, strain doc1, active compounds read low 1.01 | locus YGL248W, strain PDE1, active compounds read low 1 | locus YGL253W, strain hxk2, active compounds read low 1.02 | locus YGR135W, strain pre9, active compounds read low 0.995 | locus YGR252W, strain gcn5, active compounds read low 0.991 | locus YHR013C, strain ard1, active compounds read low 1.02 | locus YHR027C, strain rpn1, active compounds read low 1.01 | locus YHR030C, strain SLT2, active compounds read low 1.01 and 0.959 | locus YHR079C, strain IRE1 (second series), active compounds read low 1.01 | locus YHR079C, strain IRE1, active compounds read low 0.987 | locus YHR094C, strain hxt1, active compounds read low 0.996 | locus YHR129C, strain ARP1, active compounds read low 0.988 | locus YHR142W, strain chs7, active compounds read low 1.05 | locus YHR200W, strain rpn10, active compounds read low 1 | locus YIL066C, strain RNR3, active compounds read low 0.986 | locus YIL073C, strain SPO22, active compounds read low 1.05 | locus YIL125W, strain kgd1, active compounds read low 1.01 | locus YIR030C, strain dcg1, active compounds read low 1 | locus YJL092W, strain hpr5, active compounds read low 1.02 | locus YJL095W, strain BCK1 (second series), active compounds read low 1.03 | locus YJL095W, strain BCK1, active compounds read low 0.811 and 0.98 | locus YJL115W, strain asf1, active compounds read low 1.01 | locus YJL129C, strain trk1, active compounds read low 1.04 | locus YJL134W, strain LCB3, active compounds read low 0.998 | locus YJL154C, strain vps35, active compounds read low 1.01 | locus YJL164C, strain tpk1, active compounds read low 1.02 | locus YJL166W, strain qcr8, active compounds read low 1.03 | locus YJL168C, strain set2, active compounds read low 1 | locus YJL187C, strain SWE1 (second series), active compounds read low 0.969 | locus YJL187C, strain SWE1, active compounds read low 1.03 | locus YJR043C, strain POL32, active compounds read low 0.997 | locus YJR066W, strain TOR1, active compounds read low 0.934 | locus YJR075W, strain HOC1, active compounds read low 1
